This note sets out measurements from PubChem BioAssay.

In one experiment the target is Albumin (Bos taurus) (UniProt P02769). As to the kind of experiment: compounds binding labelled BSA control protein – biochemical, small-molecule microarray, Alexa647 label, 635/667 nm fluorescence, artefact control for SMM control protein annotation, profiling panel (AID 1118).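 Further: score merges 667 nm emission intensity and signal-to-noise per printed compound spot.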 The note with it: BSA-A647 binding, fluorescence 635 nm, higher = more signal.
A short description of experiment [1]: probe aXIP binding to arrayed compounds – biochemical, NeuroSMM set, 635/667 nm fluorescence, primary screen (AID 1119).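 Further: probe is the protein aXip251-270 applied at 1 µg/mL to compound-printed slides; binding of probe to printed compounds measured as 667 nm fluorescence plus signal to noise.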 The note with it: small-molecule microarray, higher = more signal, called active from +8 up or from −8 down.
Experiment [2] in a line: probe aNOTCH3 binding on compound microarray – biochemical, small-molecule microarray, 635/667 nm fluorescence, primary screen (AID 1120).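 Further: probe is a biotin-tagged antibody raised against NOTCH3 rather than NOTCH3 protein; score merges spot fluorescence near 667 nm with spot signal to noise.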 The note with it: higher = more signal.
Experiment [3] is described as follows: probe aNOTCH2 binding on compound microarray – biochemical, small-molecule microarray, 635/667 nm fluorescence, primary screen (AID 1121).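 Further: score merges feature fluorescence read at 667 nm with its signal to noise.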 The note with it: higher = more signal.
The target of experiment [4] is Carbonic anhydrase 2 (Homo sapiens) (UniProt P00918). In words: compounds binding carbonic anhydrase 2 – biochemical, small-molecule microarray, Alexa647-labelled CAII, profiling panel (AID 1122). The note with it: CAII-A647 binding fluorescence, higher = more signal.
Experiment [5] is described as follows: COS7 lysate on small-molecule microarray, probe aHis, 635 nm (AID 1123).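 Further: z-score combines 667nm fluorescence intensity with signal-to-noise per printed compound spot.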 The note with it: COS7 cell lysate, fluorescence, higher = more signal.
Experiment [6] is described as follows: probe aLAP1 signal on lysate-treated microarray – cell lysate, small-molecule microarray, COS7 lysate, primary screen (AID 1124).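 Further: lysate comes from COS7 cells expressing LAP1 and is applied at 0.3 µg/mL; score merges spot fluorescence near 667 nm with signal-to-noise over triplicate slides.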 The note with it: probe aLAP1, fluorescence, higher = more signal.
The next experiment concerns Sam68 (KHDRBS1). In words: compounds binding KHDRBS1 protein – biochemical, small-molecule microarray, 635 nm fluorescence, primary screen (AID 1125).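 Further: score merges 667 nm channel intensity with signal to noise over triplicate slides.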 The note with it: higher = more signal.
The subject of experiment [7] is Chordin-like protein 2 (CHRDL2). In words: compounds binding chordin-like 2 – biochemical, small-molecule microarray, 635 nm fluorescence, primary screen (AID 1126).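 Further: printed compound slides probed with Chrdl2 protein at 4 µg/mL for 1 h at 4 C; score merges 667 nm emission intensity with signal to noise over three replicate slides.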 The note with it: fluorescence 635 nm, higher = more signal.
The target of experiment [8] is Concanavalin-A (Canavalia ensiformis) (UniProt P02866). As to the kind of experiment: compounds binding concanavalin A lectin – biochemical, small-molecule microarray, Alexa647 label, 635 nm, artefact control for SMM control protein annotation, primary screen (AID 1127).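 Further: z combines 667 nm emission intensity with signal-to-noise across three replicate slides.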 The note with it: ConA-A647 binding fluorescence, higher = more signal.

Each structure is given as a SMILES string. Calls of active or inactive are those of the source.

Sequence of Albumin (Bos taurus) (P02769 whole entry, looked up): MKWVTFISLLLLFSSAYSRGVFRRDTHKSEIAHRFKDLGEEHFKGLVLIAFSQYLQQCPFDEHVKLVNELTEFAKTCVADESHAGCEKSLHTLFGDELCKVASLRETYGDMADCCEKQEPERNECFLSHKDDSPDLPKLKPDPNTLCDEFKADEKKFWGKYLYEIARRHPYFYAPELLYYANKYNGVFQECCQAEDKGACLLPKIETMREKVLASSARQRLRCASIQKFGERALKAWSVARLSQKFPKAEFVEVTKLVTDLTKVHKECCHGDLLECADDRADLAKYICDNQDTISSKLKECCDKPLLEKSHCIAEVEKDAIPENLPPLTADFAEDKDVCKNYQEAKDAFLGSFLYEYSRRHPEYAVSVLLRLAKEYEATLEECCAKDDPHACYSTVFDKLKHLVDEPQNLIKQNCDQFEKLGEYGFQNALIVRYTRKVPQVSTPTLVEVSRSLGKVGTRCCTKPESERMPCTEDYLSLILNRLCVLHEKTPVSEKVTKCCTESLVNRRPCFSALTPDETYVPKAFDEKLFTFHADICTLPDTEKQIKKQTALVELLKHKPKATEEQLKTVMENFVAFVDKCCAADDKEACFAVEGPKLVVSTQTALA
Sequence of Concanavalin-A (Canavalia ensiformis) (P02866 whole entry, looked up): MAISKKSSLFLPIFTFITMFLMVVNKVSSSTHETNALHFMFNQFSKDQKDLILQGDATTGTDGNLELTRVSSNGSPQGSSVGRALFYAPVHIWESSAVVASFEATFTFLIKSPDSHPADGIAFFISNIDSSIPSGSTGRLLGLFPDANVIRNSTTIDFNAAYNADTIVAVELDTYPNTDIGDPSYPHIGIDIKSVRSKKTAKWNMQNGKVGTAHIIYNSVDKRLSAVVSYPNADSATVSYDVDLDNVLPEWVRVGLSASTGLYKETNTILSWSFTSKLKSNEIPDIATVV

In the case of `C[C@]1(C(=O)NCC(F)(F)F)c2ccccc2C(=O)N(Cc2ccc(OC(F)(F)F)cc2)[C@H]1c1ccc(CO)cc1`, the composite z-score in the experiment with Albumin (Bos taurus) was 0.499; in experiment [2] it was -0.179; in experiment [3] it was -0.171; in experiment [4] it was 0.481; in experiment [5], 0.751; in [6] it was 0.0891. The composite z-score was 0.185 in the experiment on Sam68 (KHDRBS1), -0.0339 in experiment [7] and 0.422 in experiment [8]. In experiment [1], the composite Z-score is -0.568 (inactive).

In the case of `COC(=O)[C@@]1(CCC(=O)OC(C)(C)C)N=C(c2ccc(OCCCO)cc2)O[C@H]1c1ccccc1CN=[N+]=[N-]`, the composite z-score with Albumin (Bos taurus) was -0.0515; in experiment [2] it was -0.0984; in experiment [3] it was -0.0786; in experiment [4], 0.743; in experiment [5], 1.41; in experiment [6], 0.348. Moreover, the composite z-score in the experiment with Sam68 (KHDRBS1) was -0.126; in [7], -0.141; in [8], 0.855. Moreover, in experiment [1], the composite Z-score was 0.69 (inactive).

For `C=CCC(OC(C)=O)[C@@H]1[C@@H](N(Cc2cccc3ccccc23)C(=O)c2cccc3ccccc23)c2cc(OCCCO)ccc2N1C(=O)Cc1ccc2ccccc2c1` (stereo not given in full), the composite z-score with Albumin (Bos taurus) was -0.351; in [2], -0.128; in [3], -0.147; in experiment [4] it was -0.272; in [5] it was -0.331; in experiment [6] it was -0.397. The composite z-score was -0.0418 in the experiment on Sam68 (KHDRBS1), 0.295 in experiment [7] and -0.508 in experiment [8]. Also, the composite Z-score in [1] is -0.745 (inactive).

On to `Cc1ccc(F)cc1S(=O)(=O)N[C@@H]1CCN(Cc2ccc3c(c2)OCO3)C1`, for which the composite z-score was 0.167 with Albumin (Bos taurus); -0.129 in experiment [2]; -0.147 in experiment [3]; 0.0085 in [4]; -0.702 in experiment [5]; 0.0521 in [6]. Besides, the composite z-score in the experiment with Sam68 (KHDRBS1) is -0.148; in [7], 0.0213; in [8], -0.319. Further, the composite Z-score in experiment [1] is -0.0662 (inactive).

As for `C=CC[C@@]1(C(=O)N(C)C)N=C(c2ccc(OCCCO)cc2)O[C@@H]1c1ccccc1`, the composite z-score is 0.434 in the experiment with Albumin (Bos taurus); 0.315 in experiment [2]; 0.182 in [3]; 0.644 in experiment [4]; 2.59 in experiment [5]; 1.01 in [6]. The values for the composite z-score (in the experiment on Sam68 (KHDRBS1); in experiment [7]; in [8]) were -0.108, 0.0028 and 0.148, respectively. Also, the composite Z-score in [1] is -0.593 (inactive).

Turning to `O=C1c2ccccc2[C@@]2(Cc3ccccc3N(Cc3ccccc3)C2=O)[C@H](c2ccc(CO)cc2)N1Cc1ccccc1`, the composite z-score was -0.819 with Albumin (Bos taurus); -0.132 in experiment [2]; -0.125 in experiment [3]; 0.19 in [4]; -0.137 in experiment [5]; 0.407 in [6]. The results for the composite z-score (in the experiment on Sam68 (KHDRBS1); in experiment [7]; in [8]) were -0.42, -0.845 and -0.571, respectively. For the same compound, the composite Z-score in experiment [1] is 0.225 (inactive).

On to `CC(C)(C)OC(=O)CC[C@]1(C(N)=O)N=C(c2ccc(OCCCO)cc2)O[C@H]1c1ccccc1CN=[N+]=[N-]`, for which the composite z-score with Albumin (Bos taurus) is 0.712; in [2], 0.761; in [3], 0.234; in experiment [4], 0.981; in experiment [5], 3.63; in experiment [6] it was 0.666. Also, the composite z-score with Sam68 (KHDRBS1) was 1.33; in experiment [7], -0.894; in experiment [8], 0.831. The composite Z-score in experiment [1] was 0.523 (inactive).
